In PubChem BioAssay (NCATS):
Records with an inconclusive call do not appear. The source made the active and inactive calls. Calls follow the shape of the dose curve; as a rule, active = well fitted curve in the direction sought with a large enough effect; inconclusive = small, poorly fitted or top-dose-only effect, or another doubt; inactive = no such curve, though single readings can be large; an effect the other way counts as inactive or inconclusive.

Assays:
[1] = Quantitative High-Throughput drug screen in 47 multiple myeloma cell lines against the NCATS MIPE library collection: ARD_JJKsccE7 cell viability assay (AID 1918929)
Summary of the method: (§1)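 CellTiter-Glo ATP luminescence gave viability after 48 h compound treatment at 37C of 500 multiple myeloma cells per well. Normalisation used DMSO-only wells as 100% and media-only wells as 0% viability; primary qHTS of approved and investigational drugs.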

[2] = Quantitative High-Throughput drug screen in 47 multiple myeloma cell lines against the NCATS MIPE library collection: Karpas620_DSMZ cell viability assay (AID 1918959); also: nearly all actives have a fitted effect of over 30% in size
Summary of the method: (§2)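 Inhibition of cell viability is measured here. Each line was plated at 500 cells per well, treated with MIPE 4.0 drugs, kept 48 hours at 37C, then assayed for ATP content by CellTiter-Glo luminescence.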

[3] = Quantitative High-Throughput drug screen in 47 multiple myeloma cell lines against the NCATS MIPE library collection: KMM1_JCRB cell viability assay (AID 1918960); also: nearly all actives have a fitted effect of over 30% in size
Summary of the method: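 Myeloma cells, 500 per well, were exposed to MIPE 4.0 drugs by pin transfer for 48 h at 37 °C, 5% CO2. Viability was read as ATP luminescence with CellTiter-Glo, normalised to DMSO-only (100%) and medium-only (0%) wells.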

[4] = Quantitative High-Throughput drug screen in 47 multiple myeloma cell lines against the NCATS MIPE library collection: Karpas417_ECACC cell viability assay (AID 1918961); conditions: Karpas417 myeloma viability, CellTiter-Glo ATP luminescence, 48 h; viability (% of DMSO): at 45.8 µM (top of the series)
Summary of the method: (§3)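 qHTS of the MIPE 4.0 collection: 500 myeloma cells/well, 48 h drug exposure at 37C in 5% CO2, then CellTiter-Glo for 5 min at room temperature before luminescence reading.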

[5] = Quantitative High-Throughput drug screen in 47 multiple myeloma cell lines against the NCATS MIPE library collection: JIM3_ECACC cell viability assay (AID 1918963; also: nearly all actives have a fitted effect of over 35% in size)
Summary of the method: as §2

[6] = Quantitative High-Throughput drug screen in 47 multiple myeloma cell lines against the NCATS MIPE library collection: INA6_PLB cell viability assay (AID 1918965; also: nearly all actives have a fitted effect of over 55% in size)
Summary of the method: as §3

[7] = Quantitative High-Throughput drug screen in 47 multiple myeloma cell lines against the NCATS MIPE library collection: KHM11_PLB cell viability assay (AID 1918962); also: nearly all actives have a fitted effect of over 35% in size
Summary of the method: as §2

[8] = Quantitative High-Throughput drug screen in 47 multiple myeloma cell lines against the NCATS MIPE library collection: JIM1_ECACC cell viability assay (AID 1918964)
Summary of the method: as §1

[9] = Quantitative High-Throughput drug screen in 47 multiple myeloma cell lines against the NCATS MIPE library collection: JJN3_DSMZ cell viability assay (AID 1918966; also: nearly all actives have a fitted effect of over 50% in size)
Summary of the method: as §1

[10] = Quantitative High-Throughput drug screen in 47 multiple myeloma cell lines against the NCATS MIPE library collection: H1112_PLB cell viability assay (AID 1918967; also: nearly all actives have a fitted effect of over 30% in size)
Summary of the method: as §1
Potency is read from the fitted curve at half-maximal effect.

Row | SMILES | Potency [1] | Potency [2] | Potency [3] | viability (% of DMSO) [4] | Potency [5] | Potency [6] | Potency [7] | Potency [8] | Potency [9] | Potency [10] | Potency [4]
1 | O=C(O)CCCCCC(=O)NN=C1CCCC1 | inactive | inactive | inactive | 136% (active) | inactive | inactive |  |  |  |  | 
2 | O=C(C=CC#Cc1cccc(NS(=O)(=O)c2ccccc2)c1)NO | 1180 nM (active) | 1870 nM (active) | 526 nM (active) |  | 5260 nM (active) | 743 nM (active) | 2350 nM (active) | 1320 nM (active) | 2350 nM (active) | 2960 nM (active) | 
3 | O=c1ccn([C@@H]2O[C@H](CO)[C@H](O)[C@@H]2F)c(=O)[nH]1 | inactive | inactive | inactive |  | inactive |  |  |  |  |  | inactive
4 | C[C@@]12C[C@@]3(O)O[C@@H](O1)[C@]1(COC(=O)c4ccccc4)[C@@H]3C[C@@]12O[C@@H]1O[C@H](CO)[C@@H](O)[C@H](O)[C@@H]1O | inactive | inactive | inactive |  | inactive |  | inactive | inactive |  | inactive | 
5 | O=C(Nc1nnc(-c2ccco2)o1)c1cc(-c2ccccc2)nc2ccccc12 | 18700 nM (active) | 20900 nM (active) | 14800 nM (active) |  |  | 16600 nM (active) |  |  | 20900 nM (active) | 18700 nM (active) | 23500 nM (active)
6 | C[C@@H]1CC[C@@]2(OC1)OC1CC3C4CC=C5CC(O)CCC5(C)C4CCC3(C)C1[C@@H]2C (some centres not stated) | inactive | inactive | inactive |  | inactive |  | inactive | inactive | inactive | inactive | 
7 | O=C1NC(=O)C(=Cc2ccc3nccc(-c4ccncc4)c3c2)S1 | 118 nM (active) | 296 nM (active) | 132 nM (active) |  | 296 nM (active) | 148 nM (active) | 46.9 nM (active) | 29.6 nM (active) | 93.5 nM (active) | 1050 nM (active) | 
8 | CON=C(C(=O)N[C@@H]1C(=O)N2C(C(=O)O)=C(Cn3ccc(=N)n3CCO)CS[C@H]12)c1csc(N)n1 | inactive | inactive | inactive |  | inactive | inactive | inactive | inactive |  | inactive | 
9 | CC(C=CC=C(C)C=CC1=C(C)CCCC1(C)C)=CC=CC=C(C)C=CC=C(C)C=CC1=C(C)CCCC1(C)C | 20900 nM (active) | 20900 nM (active) | inactive |  | inactive |  |  |  | 14800 nM (active) |  | 9350 nM (active)
10 | Cc1cc(O)c2c(c1)C(=O)c1cccc(O)c1C2=O | inactive | inactive | inactive | 136% (active) | inactive | inactive |  |  | inactive | inactive | 
11 | COc1ccc(C(C)=O)c(O)c1 | inactive | inactive | inactive |  | inactive | inactive |  |  | inactive | inactive | 418 nM (active)
12 | O=C(c1ccc(F)cc1)N1CCC[C@H](c2nc(-c3ccc(F)cc3)no2)C1 | inactive | inactive | inactive |  |  | inactive |  | inactive | inactive | inactive | inactive
13 | CC(C)OC(=O)[C@H](C)N[P@](=O)(OC[C@H]1O[C@@H](n2ccc(=O)[nH]c2=O)[C@](C)(F)[C@H]1O)Oc1ccccc1 | inactive | inactive | inactive |  | inactive | inactive | inactive |  |  |  | 
14 | O=C(O)C(=O)Nc1cccc(C2=NN=N[N]2)c1 | inactive | inactive | inactive |  | inactive | inactive |  |  |  | inactive | inactive
15 | NC(=O)c1ncn([C@@H]2O[C@H](CO)[C@@H](O)[C@@H]2O)c1N | inactive | inactive | inactive |  | inactive |  |  |  | inactive | inactive | inactive
16 | COc1ccc2c(c1OC)C(=O)OC2[C@H]1c2c(cc3c(c2OC)OCO3)CCN1C (some centres not stated) | 74.3 nM (active) | 26.4 nM (active) | 148 nM (active) |  |  | 52.6 nM (active) |  | 1 nM (active) | 5260 nM (active) | 235 nM (active) | 2090 nM (active)
17 | Nc1ncn([C@@H]2O[C@H](CO)[C@@H](O)[C@@H]2O)c(=O)n1 | 2350 nM (active) | 4690 nM (active) | 1180 nM (active) |  | 4690 nM (active) | 1180 nM (active) |  | 1480 nM (active) | 11800 nM (active) | 18700 nM (active) | 9350 nM (active)
18 | CCS(=O)(=O)Nc1ccc2[nH]c(O)c(C(=Nc3ccc(CN4CCCCC4)cc3)c3ccccc3)c2c1 | 469 nM (active) | 1480 nM (active) | 3720 nM (active) |  | 209 nM (active) | 469 nM (active) |  | 59 nM (active) | 743 nM (active) | 4690 nM (active) | 105 nM (active)
19 | CCNC(=O)c1cc2c(-c3cc(OCCN4CCCC4)c(Cl)cc3Cl)nc(N)nc2s1 | 526 nM (active) | 1050 nM (active) | 590 nM (active) |  |  | 590 nM (active) | 590 nM (active) |  | 2350 nM (active) | 6620 nM (active) | 590 nM (active)
20 | COc1cc(C)c(Sc2cnc(NC(=O)c3ccc(CNC(C)C(C)(C)C)cc3)s2)cc1C(=O)N1CCN(C(C)=O)CC1 (configuration not stated) | 4690 nM (active) | 8330 nM (active) | 3320 nM (active) |  | 3720 nM (active) | 14800 nM (active) | 14800 nM (active) | 1480 nM (active) | 10500 nM (active) | 5900 nM (active) | 
21 | Cc1coc2c1C(=O)C(=O)c1c-2ccc2c(C)cccc12 | inactive | 6620 nM (active) | inactive |  |  | 13200 nM (active) | inactive | inactive | 18700 nM (active) |  | 
22 | C[C@H](NC(=O)Cc1cc(F)cc(F)c1)C(=O)N[C@H](C(=O)OC(C)(C)C)c1ccccc1 | inactive | inactive | inactive |  |  |  | inactive |  |  | inactive | 
23 | COc1ccc(Nc2cc(-c3cnc(N)nc3)nc(N3CCOCC3)n2)cn1 | 372 nM (active) | 2640 nM (active) | 590 nM (active) |  | 3720 nM (active) | 4180 nM (active) |  |  | 4690 nM (active) |  | 
24 | O=C(CCCCCCC(=O)Nc1cccnc1)NO | 3320 nM (active) | 7430 nM (active) | 1660 nM (active) |  | 16600 nM (active) | 833 nM (active) |  | 4180 nM (active) | 4180 nM (active) | 5900 nM (active) | 
25 | CC1=C(C(=O)Nc2cc3cn[nH]c3cc2F)C(c2ccc(Cl)cc2F)N=C(c2ccnc(Cl)c2)N1 (configuration not stated) | 20900 nM (active) | 18700 nM (active) | 20900 nM (active) |  |  | 10500 nM (active) | inactive | 16600 nM (active) |  | 18700 nM (active) | 
26 | Cc1ccc([N+](=O)[O-])cc1S(=O)(=O)N(C)N=Cc1cnc2ccc(Br)cn12 | 11.8 nM (active) | 26.4 nM (active) | 11.8 nM (active) |  | 10.5 nM (active) |  |  | 1 nM (active) | 10.5 nM (active) | 13.2 nM (active) | 
27 | CN1C(C(=O)Nc2ccccn2)=C(O)c2sc(Cl)cc2S1(=O)=O | inactive | inactive | inactive |  | 3720 nM (active) | 2640 nM (active) | 3320 nM (active) |  | 3720 nM (active) |  | 
28 | COc1cccc2c1C(=O)c1c(O)c3c(c(O)c1C2=O)C[C@@](O)(C(=O)CO)C[C@@H]3O[C@H]1C[C@H](N)[C@@H](O)[C@H](C)O1 | 2640 nM (active) | 2350 nM (active) | 2090 nM (active) |  | 935 nM (active) | 166 nM (active) | 743 nM (active) |  | 662 nM (active) | 590 nM (active) | 
29 | CCCCCCCCCCCC(CC1OC(=O)C1CCCCCC)OC(=O)C(CC(C)C)NC=O (configuration not stated) | inactive | inactive | inactive |  | inactive | 332 nM (active) | inactive |  | 23500 nM (active) | inactive | 
30 | N#Cc1ccc(COC[C@H]2O[C@@H](n3c(NCc4ccc(Cl)c(Cl)c4)nc4c(N)ncnc43)[C@@H](O)[C@@H]2O)cc1 | 5260 nM (active) | 418 nM (active) | 5260 nM (active) |  | 14800 nM (active) | 7430 nM (active) |  |  | 469 nM (active) | 7430 nM (active) | 
